The source of these data is the supplement of paper PMC7858590.

SMILES strings stand for the structures.

One assay relates to human monocyte-derived macrophages (polarized). Put plainly: cell shape (eccentricity) Z-score vs DMSO control; higher = more elongated, M2-like morphology. The settings on record: 5 µM; 24 h; macrophage state: M1-polarized (IFNg + TNFa), cytokines present during treatment. The method, then: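 Primary-screen hits were rescreened on polarized hMDMs with the differentiating cytokines (IL-4 + IL-13 or IFNg + TNFa) kept in the medium during treatment with compound at 5 uM for 24 h. The eccentricity Z-score vs DMSO wells is averaged over experiments.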
As to `CCOC(=O)c1ncn2c1C1CCCN1C(=O)c1cc(OC)ccc1-2` (stereo not given), the “cell shape (Z-score)” value is 1.88. On the same count and under the same terms, the value for `COc1ccc2c3c([nH]c2c1)[C@H](CC(C)C)N1C(=O)[C@H](CCC(=O)OC(C)(C)C)NC(=O)[C@@H]1C3` was 6.14; that for `Cc1sc2c(c1C)C(c1ccc(Cl)cc1)=N[C@@H](CC(=O)OC(C)(C)C)c1nnc(C)n1-2` was -7.72; that for `CC(C)[C@]12O[C@H]1[C@@H]1O[C@]13[C@]1(O[C@H]1C[C@H]1C4=C(CC[C@@]13C)C(=O)OC4)[C@@H]2O` was 5.54. Still for that read-out and setting: the value for `COc1cc([C@@H]2c3cc4c(c(O)c3C[C@H]3COC(=O)[C@@H]32)OCO4)cc(OC)c1OC` was 3.15; that for `CN(C)C(=S)SSC(=S)N(C)C` was -4.6. The same measure, in the same setting: next, `COc1cc([C@@H]2c3cc4c(cc3[C@H](OC(C)=O)[C@H]3COC(=O)[C@H]23)OCO4)cc(OC)c1OC`: 7.24. Consider `COc1cc2c(c(OC)c1OC)-c1ccc(OC)c(=O)cc1[C@@H](NC(C)=O)CC2`, for which the “cell shape (Z-score)” value is 3.12.

For `O=C1/C(=C/c2ccccc2)C[C@@]2(O)[C@H]3Cc4ccc(O)c5c4[C@@]2(CCN3CC2CC2)[C@H]1O5`, the “cell shape (Z-score)” value is -6.15. The same measure, in the same setting: next, `COc1cc2ccc(=O)oc2c2ccoc12`: 8.59; `O=C(O)c1nn(Cc2ccc(Cl)cc2Cl)c2ccccc12`: 4.43; `CC[C@@H]1/C=C/C=C/C[C@H](C)[C@H](O)[C@](C)(O)C(=O)[C@H](C)[C@@H](O)[C@H](C)C(=O)[C@H](C)[C@@H](O)[C@H](C)/C=C/C(=O)O[C@H]2[C@@H](C)[C@@H](CC1)O[C@@]1(CC[C@@H](C)[C@@H](C[C@H](C)O)O1)[C@@H]2C`: -9.34. On the same count and under the same terms, the value for `C[C@]12CC[C@@H](O)C[C@@H]1CC[C@@H]1[C@@H]2CC[C@]2(C)[C@@H](C(=O)CO)CC[C@@H]12` was 3.05.

Turning to `CCC1(CC)C(=O)NC(=O)NC1=O`, the “cell shape (Z-score)” value was -5.4. `CCn1cc(C(=O)O)c(=O)c2cc3c(cc21)OCO3`: the “cell shape (Z-score)” value is 3.52. On the same count and under the same terms, next, `CN1[C@@H]2CC[C@H]1C[C@@H](OC(c1ccccc1)c1ccccc1N)C2` (stereo not given in full): -3.5; `CCCCCCCCCCCCCC(=O)O[C@@H]1[C@@H](C)[C@@]2(O)[C@@H](C=C(CO)C[C@]3(O)C(=O)C(C)=C[C@@H]23)[C@@H]2C(C)(C)[C@]12OC(C)=O`: -6.25.

As to `Clc1ccc(C(OCCN2CCCCC2)c2ccccc2)cc1` (stereo not given), the “cell shape (Z-score)” value was -5.91.

Turning to `C[C@]12CCC(=O)C=C1CC[C@@H]1C2CC[C@]2(C)C(=O)CCC12` (stereo not given in full), the “cell shape (Z-score)” value is -0.101. On the same count and under the same terms, the value for `CCC(=O)CCCCC[C@@H]1NC(=O)[C@H]2CCCCN2C(=O)[C@H]([C@@H](C)CC)NC(=O)[C@H](Cc2cn(OC)c3ccccc23)NC1=O` was 4.88; that for `COc1cc([C@@H]2c3cc4c(cc3[C@@H](O)[C@H]3COC(=O)[C@H]23)OCO4)cc(OC)c1O` was 3.2. Same read-out and setting: the value for `c1cc2c(c(N3CCNCC3)c1)OCCO2` was -7.3; that for `CC(C)=CC1C(C(=O)OCc2coc(Cc3ccccc3)c2)C1(C)C` (stereo not given) was 8.88; that for `O=C1NC(=O)c2c1c1c3ccccc3[nH]c1c1[nH]c3ccccc3c21` was 7.76. Still for that read-out and setting: the value for `CNc1ccc2oc(C[C@H]3O[C@@]4(CC[C@H]3C)O[C@H]([C@H](C)C(=O)c3ccc[nH]3)[C@H](C)C[C@H]4C)nc2c1C(=O)O` was -11.1.

Staying with this assay, now noted: 5 µM; 24 h; macrophage state: M2-polarized (IL-4 + IL-13), cytokines present during treatment.
As for `CC(=O)O[C@@H]1CC2C(C)(C)C(=O)C=C[C@]2(C)C2CC[C@]3(C)C(=CC(=O)O[C@H]3c3ccoc3)[C@@]21C` (stereo not given in full), the “cell shape (Z-score)” value was -9.39. Still for that read-out and setting: the value for `CC1=CC(=O)c2c(O)cccc2C1=O` was 3.72; that for `COc1cc(Br)c(OC)c2c1C(CN)C2` (stereo not given) was 7.42; that for `CN1C(=O)COc2c(C(=O)NC3CN4CCC3CC4)cc(Cl)cc21` (stereo not given) was -3.99.

For the compound `C=C1[C@@H](C)[C@H]2[C@H](Cc3ccccc3)NC(=O)[C@]23OC(=O)/C=C/[C@H](O)CCC[C@@H](C)C/C=C/[C@H]3[C@@H]1O`, the “cell shape (Z-score)” value is -29.4. Same read-out and setting: next, `O=c1[nH]c2ccccc2n1C1CCN(CCCC(c2ccc(F)cc2)c2ccc(F)cc2)CC1`: -5.52; `Cc1c(C(=O)c2cccc3ccccc23)c2cccc3c2n1[C@H](CN1CCOCC1)CO3`: -6.47; `CCN1C[C@]2(C)CC[C@H](O)[C@@]34C2[C@H](OC)C([C@@H]13)[C@@]1(O)C[C@H](OC)[C@H]2C[C@@H]4[C@@H]1[C@H]2O`: -1.79. The same measure, in the same setting: the value for `C(=C\c1ccccc1)/CN1CCN(CCOC(c2ccccc2)c2ccccc2)CC1` was 3.27; that for `CC(C)=CCC[C@]1(C)C=Cc2c(O)c3c(c(CC=C(C)C)c2O1)O[C@]12C(=C[C@@H]4C[C@H]1C(C)(C)O[C@@]2(C/C=C(/C)C(=O)O)C4=O)C3=O` was -10; that for `CC(=O)O[C@H]1C(=O)[C@@]2(C)[C@H]([C@H](OC(=O)c3ccccc3)[C@]3(O)C[C@H](O)C(C)=C1C3(C)C)[C@]1(OC(C)=O)CO[C@@H]1C[C@@H]2O` was -9.61. For the compound `C[C@H]1O[C@@H](O[C@H]2CC[C@]3(CO)C4CC[C@]5(C)[C@@H](C6=CC(=O)OC6)CC[C@]5(O)[C@@H]4CC[C@H]3C2)[C@H](O)[C@H](O)[C@@H]1O[C@@H]1O[C@H](CO)[C@@H](O)[C@H](O)[C@H]1O` (stereo not given in full), the “cell shape (Z-score)” value is -17.5. On the same count and under the same terms, next, `C[C@@]12C(=O)OC(=O)[C@]1(C)[C@H]1CC[C@@H]2O1`: -39.6; `c1ccc2c(c1)[I+]c1ccccc1-2`: -19. As for `COc1ccc2c(c1)[nH]c1c(C)nccc12`, the “cell shape (Z-score)” value was -11.
